Results taken from the supplement of paper PMC8728848.
Only a selection was taken, and the strongest signals are over-represented in it overall.

Experiments:
Experiment in all cases: glycan array binding signal (z-score within array); higher = stronger binding
Details in all cases: glycan notation: IUPAC condensed, linker removed
[1] = target: GlcNAc(b1-3)Gal(b1-4)GlcNAc(b1-3)Gal(b1-4)GlcNAc(b1-2)[GlcNAc(b1-3)Gal(b1-4)GlcNAc(b1-3)Gal(b1-4)GlcNAc(b1-6)]Man(a1-6)[GlcNAc(b1-3)Gal(b1-4)GlcNAc(b1-3)Gal(b1-4)GlcNAc(b1-2)Man(a1-3)]Man(b1-4)GlcNAc(b1-4)[Fuc(a1-6)]GlcNAc
Outline: (§1)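 Columns mapping to the same glycan were averaged after glycan names were converted to IUPAC-condensed notation. The data come from 3228 arrays in the Consortium for Functional Glycomics database, limited to those with an available protein sequence. Binding is reported as a within-array Z-score averaged across arrays of one protein sequence and across linkers.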

[2] = target: GlcNAc(b1-4)GlcNAc(b1-4)GlcNAc
Outline: as §1

[3] = target: Kdn(a2-3)Gal(b1-4)[Fuc(a1-3)]GlcNAc
Outline: as §1

[4] = target: Man(a1-2)Man(a1-6)[Man(a1-3)]Man(a1-6)[Man(a1-2)Man(a1-2)Man(a1-3)]Man
Outline: as §1

[5] = target: Man(a1-3)[Man(a1-6)]Man(a1-6)[Man(a1-3)]Man
Outline: as §1

[6] = target: Neu5Ac(a2-3)Gal(b1-3)GlcNAc(b1-3)GalNAc
Outline: as §1

[7] = target: Neu5Ac(a2-3)Gal(b1-3)[Fuc(a1-4)]GlcNAc(b1-3)Gal(b1-3)[Fuc(a1-4)]GlcNAc
Outline: as §1

[8] = target: Neu5Ac(a2-3)Gal(b1-4)GlcNAc(b1-2)[Neu5Ac(a2-3)Gal(b1-4)GlcNAc(b1-4)]Man(a1-3)[GlcNAc(b1-4)][Neu5Ac(a2-3)Gal(b1-4)GlcNAc(b1-2)[Neu5Ac(a2-3)Gal(b1-4)GlcNAc(b1-6)]Man(a1-6)]Man(b1-4)GlcNAc(b1-4)GlcNAc
Outline: as §1

[9] = target: Neu5Ac(a2-3)Gal(b1-4)[Fuc(a1-3)]GlcNAc(b1-3)GalNAc
Outline: as §1

[10] = target: Neu5Ac(a2-3)GalNAc
Outline: as §1

[11] = target: Neu5Ac(a2-3)[GalNAc(b1-4)]Gal(b1-4)Glc
Outline: as §1

[12] = target: Neu5Ac(a2-6)Gal(b1-4)GlcNAc(b1-2)Man(a1-3)[GlcNAc(b1-4)][Neu5Ac(a2-6)Gal(b1-4)GlcNAc(b1-2)Man(a1-6)]Man(b1-4)GlcNAc(b1-4)GlcNAc
Outline: as §1

[13] = target: Neu5Ac(a2-6)Gal(b1-4)GlcNAc(b1-2)[Neu5Ac(a2-6)Gal(b1-4)GlcNAc(b1-4)]Man(a1-3)[GlcNAc(b1-4)][Neu5Ac(a2-6)Gal(b1-4)GlcNAc(b1-4)Man(a1-6)]Man(b1-4)GlcNAc(b1-4)GlcNAc
Outline: as §1

[14] = target: Neu5Ac(a2-6)Gal(b1-4)GlcNAc(b1-3)Gal(b1-4)GlcNAc(b1-2)Man(a1-3)[Neu5Ac(a2-6)Gal(b1-4)GlcNAc(b1-3)Gal(b1-4)GlcNAc(b1-2)Man(a1-6)]GalNAc
Outline: as §1

[15] = target: Neu5Ac(a2-6)Gal(b1-4)GlcNAc(b1-3)Gal(b1-4)GlcNAc(b1-3)Gal(b1-4)GlcNAc
Outline: as §1

[16] = target: Neu5Ac(a2-6)Gal(b1-4)GlcNAc(b1-3)GalNAc
Outline: as §1

[17] = target: Neu5Ac(b2-6)Gal(b1-4)GlcNAc
Outline: as §1

B1: SP8524D-bot-399-27-399 (Bacteroides ovatus) (protein)
chain: DAKYDTLDTHAYIEEALSSTSQKVTVQATGESFTTLNVHLSNLSSTDNHYKLVTDQSVLDTYNHINGTGYIMLPKDYYTLPETITVKAGQYAADALSIALKAFSQEMMKSGESYALPVKLVLQDGSISPMENTGTFVILAESIIEFSAPMFVGAPSLKANKFTESPETYSQYTIEVRFQVANTADRDRAVFKNGGDDANFILLRFEDPQSDNENYKAHSLVQIVGRNRLYLNPSNSFKPNEWQHLALVCDGSNYRLYINGVDSGVLSIPTGATTFSDVNWFCLGDDSYSRWGNCKILMSEARIWSVVRSASQIQNNMTQVSPKSVGLEAYWRFNEGQGNVFEDATGKGHTLTTSATPTWIDGILSTDKSTEWK
- glycan array binding signal (z-score) [1]: 1.11
- glycan array binding signal (z-score) [2]: -0.187
- glycan array binding signal (z-score) [3]: 0.119
- glycan array binding signal (z-score) [4]: -0.455
- glycan array binding signal (z-score) [5]: 0.159
- glycan array binding signal (z-score) [6]: -0.628
- glycan array binding signal (z-score) [7]: 0.014
- glycan array binding signal (z-score) [8]: -0.648
- glycan array binding signal (z-score) [9]: 0.96
- glycan array binding signal (z-score) [10]: -0.038
- glycan array binding signal (z-score) [11]: 0
- glycan array binding signal (z-score) [12]: 0.589
- glycan array binding signal (z-score) [13]: 0.44
- glycan array binding signal (z-score) [14]: 0.437
- glycan array binding signal (z-score) [15]: -0.075
- glycan array binding signal (z-score) [16]: -0.138
- glycan array binding signal (z-score) [17]: -0.048
